Results taken from PubChem BioAssay (NCATS).
Records with an inconclusive call do not appear. A call without a number means that no potency is given here. The source made the active and inactive calls. Unless noted, the call rests on the fitted dose curve; in most records, active means well fitted inhibition curve with a large enough effect; inconclusive means small, poorly fitted or top-dose-only effect; inactive means flat fitted curve, though single readings scatter.

Tests used:
[1] = S16 Schwann cell PMP22 intronic element beta-lactamase assay (AID 624044; calls by dose curve; further: nearly all actives have a fitted effect of over 15% in size)
How it was run: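 Rat S16 Schwann cells with beta-Lac driven by a PMP22 intronic element, compound-treated 24 h at 37 °C. LiveBLAzer FRET B/G read: 460 nm normalized to potassium clavulanate vs DMSO; 535 nm FRET as viability; concentration-effect curves classified.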

3D7 = assay: qHTS profiling for inhibitors of Plasmodium falciparum proliferation (AID 504749); further: nearly all actives have a fitted effect of over 60% in size; further: potency means the concentration at half of the fitted maximal effect; conditions: P. falciparum in erythrocytes, SYBR Green DNA, 72 h; series mostly up to 12.8 µM
How it was run: (§1)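 P. falciparum-infected erythrocytes (0.3% parasitemia, 2.5% hematocrit final) were exposed to compounds for 72 h at 37 C in 5% CO2, then lysed with SYBR Green buffer overnight at room temperature; parasite DNA fluorescence was normalized to artemisinin and DMSO controls.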

AS120 = assay: as above; conditions: P. falciparum in erythrocytes, SYBR Green DNA, 72 h; series mostly up to 12.8 µM
How it was run: as §1

ATS189 = assay: as above; conditions: P. falciparum in erythrocytes, SYBR Green DNA, 72 h; series mostly up to 12.8 µM
How it was run: as §1

ATS95 = assay: as above; conditions: P. falciparum in erythrocytes, SYBR Green DNA, 72 h; series mostly up to 12.8 µM
How it was run: as §1

CP201 = assay: as above; conditions: P. falciparum in erythrocytes, SYBR Green DNA, 72 h; series mostly up to 12.8 µM
How it was run: as §1

CP217 = assay: as above; conditions: P. falciparum in erythrocytes, SYBR Green DNA, 72 h; series mostly up to 12.8 µM
How it was run: as §1

CP238 = assay: as above; conditions: P. falciparum in erythrocytes, SYBR Green DNA, 72 h; series mostly up to 12.8 µM
How it was run: as §1

CP252 = assay: as above; conditions: P. falciparum in erythrocytes, SYBR Green DNA, 72 h; series mostly up to 12.8 µM
How it was run: as §1

CP262 = assay: as above; conditions: P. falciparum in erythrocytes, SYBR Green DNA, 72 h; series mostly up to 12.8 µM
How it was run: as §1

CP266 = assay: as above; conditions: P. falciparum in erythrocytes, SYBR Green DNA, 72 h; series mostly up to 12.8 µM
How it was run: as §1

CP297 = assay: as above; conditions: P. falciparum in erythrocytes, SYBR Green DNA, 72 h; series mostly up to 12.8 µM
How it was run: as §1

CP305 = assay: as above; conditions: P. falciparum in erythrocytes, SYBR Green DNA, 72 h; series mostly up to 12.8 µM
How it was run: as §1

CP315 = assay: as above; conditions: P. falciparum in erythrocytes, SYBR Green DNA, 72 h; series mostly up to 12.8 µM
How it was run: as §1

CP329 = assay: as above; conditions: P. falciparum in erythrocytes, SYBR Green DNA, 72 h; series mostly up to 12.8 µM
How it was run: as §1

DFO2036 = assay: as above; conditions: P. falciparum in erythrocytes, SYBR Green DNA, 72 h; series mostly up to 12.8 µM
How it was run: as §1

N140 = assay: as above; conditions: P. falciparum in erythrocytes, SYBR Green DNA, 72 h; series mostly up to 12.8 µM
How it was run: as §1

PC15 = assay: as above; conditions: P. falciparum in erythrocytes, SYBR Green DNA, 72 h; series mostly up to 12.8 µM
How it was run: as §1

SC27B = assay: as above; conditions: P. falciparum in erythrocytes, SYBR Green DNA, 72 h; series mostly up to 12.8 µM
How it was run: as §1

W2 = assay: as above; conditions: P. falciparum in erythrocytes, SYBR Green DNA, 72 h; series mostly up to 12.8 µM
How it was run: as §1

SMILES	Potency [1]	Potency (3D7)	Potency (AS120)	Potency (ATS189)	Potency (ATS95)	Potency (CP201)	Potency (CP217)	Potency (CP238)	Potency (CP252)	Potency (CP262)	Potency (CP266)	Potency (CP297)	Potency (CP305)	Potency (CP315)	Potency (CP329)	Potency (DFO2036)	Potency (N140)	Potency (PC15)	Potency (SC27B)	Potency (W2)
CCN[C@@H]1C[C@H](N)[C@H](O[C@H]2OC(CN)=CC[C@H]2N)[C@@H](O)[C@H]1O[C@H]1OC[C@@](C)(O)[C@@H](NC)[C@@H]1O	inactive	inactive	inactive	inactive	inactive	inactive	inactive	inactive	inactive	inactive	inactive	inactive	inactive	inactive	inactive	inactive	inactive	inactive	inactive	inactive
CCC[C@@H]1O[C@@H]2C[C@@H]3[C@H]4CCC5=CC(=O)C=C[C@@]5(C)[C@H]4[C@H](O)C[C@@]3(C)[C@@]2(C(=O)CO)O1	inactive	7.94 µM (active)	11.2 µM (active)	7.08 µM (active)			10 µM (active)		11.2 µM (active)	inactive		12 µM (active)	inactive		inactive					6.01 µM (active)
C[C@H](C(=O)O)c1cccc(Oc2ccccc2)c1	inactive	inactive	inactive	inactive	inactive	inactive	inactive	inactive	inactive	inactive	inactive	inactive	inactive	inactive	inactive	inactive	inactive	inactive	inactive	inactive
C#C[C@]1(O)CC[C@@H]2[C@H]3CCC4=CCCC[C@@H]4[C@@H]3CC[C@@]21C	inactive	inactive	inactive	inactive	inactive	inactive	inactive	inactive	inactive	inactive	inactive	inactive	inactive	inactive	inactive	inactive	inactive	inactive	inactive	inactive
COc1ccccc1OC[C@H](O)CO	inactive	inactive	inactive	inactive	inactive	inactive	inactive	inactive	inactive	inactive	inactive	inactive	inactive	inactive	inactive	inactive	inactive	inactive	inactive	inactive
c1ccc2c(c1)CCC[C@@H]2C1=NCCN1		inactive	inactive	inactive	inactive	inactive	inactive	inactive	inactive	inactive	inactive	inactive	inactive	inactive	inactive	inactive	inactive	inactive	inactive	inactive
NC[C@@H]1O[C@@H](O[C@H]2[C@H](O)[C@H](O[C@@H]3O[C@H](CO)[C@@H](O)[C@H](N)[C@@H]3O)[C@@H](N)C[C@H]2N)[C@H](N)C[C@@H]1O	inactive	inactive	inactive	inactive	inactive	inactive	inactive	inactive	inactive	inactive	inactive	inactive	inactive	inactive	inactive	inactive	inactive	inactive	inactive	inactive
CCC(=O)O[C@@]1(C(=O)SCF)[C@@H](C)C[C@H]2[C@@H]3C[C@@H](F)C4=CC(=O)C=C[C@@]4(C)[C@]3(F)[C@@H](O)C[C@]21C	inactive					inactive				inactive	inactive	inactive	inactive	inactive	inactive		3.98 µM (active)		inactive	3.22 µM (active)
Cc1ccsc1/C=C\C1=NCCCN1C	inactive	inactive	inactive	inactive	inactive	inactive	inactive	inactive	inactive	inactive	inactive	inactive	inactive	inactive	inactive	inactive	inactive	inactive	inactive	inactive
C[C@H](CCC(=O)O)[C@H]1CC[C@@H]2[C@@H]3[C@@H](O)C[C@H]4C[C@@H](O)CC[C@@]4(C)[C@H]3CC[C@@]21C	inactive	inactive	inactive	inactive	inactive	inactive	inactive	inactive	inactive	inactive	inactive	inactive	inactive	inactive	inactive		inactive	inactive		inactive
CCc1c(C)[nH]c2c1C(=O)[C@H](CN1CCOCC1)CC2		inactive	inactive	inactive	inactive	inactive	inactive	inactive	inactive	inactive	inactive	inactive	inactive	inactive	inactive	inactive	inactive	inactive	inactive	inactive
CCN[C@@H]1CN(CCCOC)S(=O)(=O)c2sc(S(N)(=O)=O)cc21	inactive	inactive	inactive	inactive	inactive	inactive	inactive	inactive	inactive	inactive	inactive	inactive	inactive	inactive	inactive	inactive	inactive	inactive	inactive	inactive
